# C diff HTS – blocks growth of Clostridium difficile; 0.25% of 86,000 active; Clostridium difficile clinical isolate growth, OD600, 24 h; stronger effect = lower value; growth activity, negative = inhibition, % at 16 µg/mL (by protocol); AID 1259249;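 active = mean growth activity at or below -80% and every replicate also at or below -80%; inconclusive = mean at or below -80% but some replicate above -80%; inactive = mean growth activity above -80%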;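 note: 0% = DMSO wells and -100% = levofloxacin 16 µg/mL wells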
# Tcruzi prolif – T. cruzi proliferation inhibition. T. cruzi beta-gal in NIH3T3, GalScreen luminescence, 90 h. inhibition, % at 8.34 µM. 5.9% of 77,000 active. AID 624255;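 active = mean inhibition above about 93%, with at least 55% of replicates each passing it, limit read from the data, passing the limit was not always enough; inconclusive = only one of those two conditions holds; inactive = neither condition holds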
# Pf Dd2 inh – inhibitors of Plasmodium falciparum Dd2 growth | P. falciparum Dd2 growth, SYBR Green, 72 h; stronger effect = lower value | activity change, % at 10 µM | 2.3% of 94,000 active; in the data active = activity change below about -80%; inconclusive = no clear call, values can overlap the other calls
# * hit, by the source's call; ? = inconclusive; nt = no result given. Hits are enriched below; roughly 6.7% of the tested compounds scored in any of these assays.
SMILES,C diff HTS,Tcruzi prolif,Pf Dd2 inh
C[C@@H]1CCCCO[C@@H](CN(C)Cc2ccc(C(=O)Nc3ccccc3N)cc2)[C@@H](C)CN([C@H](C)CO)C(=O)c2cc(NC(=O)Nc3ccc(F)cc3)ccc2O1,34.0,nt,-87.1*
COc1ccc(CN(C)C[C@H]2OCCCC[C@@H](C)Oc3ccc(NS(=O)(=O)c4cn(C)cn4)cc3C(=O)N([C@H](C)CO)C[C@H]2C)cc1,-1.8,7.3,-22.7
COCCNC(=O)C[C@H]1C[C@@H]2c3cc(NC(=O)C4CCC4)ccc3O[C@@H]2[C@@H](CO)O1,11.4,nt,5.5
COc1ccc(S(=O)(=O)N(C)C[C@H]2Oc3ccc(NS(C)(=O)=O)cc3C(=O)N([C@@H](C)CO)C[C@H]2C)cc1,-0.8,-8.5,5.0
C/C=C/c1ccc2c(c1)O[C@H](CN(C)C(=O)c1cnccn1)[C@@H](C)CN([C@@H](C)CO)S2(=O)=O,-5.0,nt,-18.3
CCCN(C)C[C@H]1OCCCC[C@H](C)Oc2ccc(NC(=O)Nc3ccc4c(c3)OCO4)cc2C(=O)N([C@@H](C)CO)C[C@@H]1C,0.6,43.7,nt
C[C@H](CO)N1C[C@H](C)[C@@H](CN(C)Cc2ccc3c(c2)OCCN3C)OCc2ccccc2-c2c(n(C)c3ccccc23)C1=O,-1.5,nt,-29.9
CC(C)NC(=O)Nc1cccc2c1O[C@@H](CN(C)C(=O)Nc1ccc(F)cc1)[C@H](C)CN([C@H](C)CO)C2=O,-1.9,15.8,29.3
COc1ccc(S(=O)(=O)Nc2cccc3c2O[C@H](CN(C)Cc2ccc(C(=O)Nc4ccccc4N)cc2)[C@H](C)CN([C@@H](C)CO)C3=O)cc1,2.1,94.6,-86.1*
CCCNC(=O)C[C@@H]1C[C@H]2c3cc(NC(=O)c4cccnc4)ccc3O[C@H]2[C@@H](CO)O1,-1.2,-76.5,-1.3
Cc1cccc(-c2ccc([C@@H]3[C@H]4CN(C(=O)c5ccc6c(c5)OCO6)CCCCN4[C@H]3CO)cc2)c1,5.6,56.0,-30.2
C[C@H]1CN([C@@H](C)CO)C(=O)c2ccccc2-c2ccccc2CO[C@@H]1CN(C)C(=O)[C@@H](Cc1ccccc1)N(C)C,-7.0,-32.5,-21.6
CO[C@@H](CN(C)C(=O)Nc1ccc(Cl)cc1)[C@H](C)CN(Cc1ccccc1Cl)[C@@H](C)CO,nt,94.5,-31.4
O=C(C1CC1)N1[C@@H]2CN(S(=O)(=O)c3ccc(F)cc3)c3ccccc3[C@@H]2[C@@H]1CO,-3.9,24.2,-1.7
C[C@@H]1CN([C@@H](C)CO)C(=O)c2cc(C3=CCCCC3)cnc2O[C@H]1CN(C)S(C)(=O)=O,nt,52.3,24.6
COc1cccc(NC(=O)N(C)C[C@@H]2Oc3cc(C#Cc4ccccc4)ccc3S(=O)(=O)N([C@@H](C)CO)C[C@H]2C)c1,78.6,125.2*,-67.7
COc1ccc(NC(=O)N2CCCCN3[C@H](C2)[C@@H](c2ccc(-c4ccccc4F)cc2)[C@@H]3CO)cc1,27.8,57.9,-5.6
O=C(Nc1ccccc1)[C@H]1[C@H](CO)[C@H]2Cn3c(cccc3=O)[C@H]2N1C(=O)C1CCCC1,-4.4,19.1,nt
C[C@@H]1CCCCO[C@@H](CN(C)Cc2ccccc2)[C@@H](C)CN([C@H](C)CO)C(=O)c2cc(NS(=O)(=O)c3cn(C)cn3)ccc2O1,nt,-37.5,19.4
C[C@H]1CN([C@@H](C)CO)C(=O)c2cc(NC(=O)NC3CCCCC3)ccc2O[C@@H]1CN(C)Cc1ccc2c(c1)OCO2,-1.6,-23.1,-11.9
CCS(=O)(=O)N1CC2(CN(Cc3ccccc3F)[C@@H](CO)c3[nH]c4cc(OC)ccc4c32)C1,-0.9,nt,-87.3*
C[C@@H]1CN([C@@H](C)CO)C(=O)c2cc(NC(=O)CCCCCC(=O)Nc3ccccc3N)ccc2O[C@H]1CN(C)Cc1ccc2c(c1)OCO2,2.5,nt,-61.3
C[C@H]1CN([C@@H](C)CO)C(=O)CCCn2cc(nn2)CO[C@@H]1CN(C)C(=O)Nc1ccc(C(C)(C)C)cc1,1.1,-5.4,-1.8
CNC(=O)C[C@H]1CC[C@H]2[C@@H](COc3ccc(NC(=O)c4ccc(F)c(F)c4)cc3C(=O)N2C)O1,3.7,43.6,-2.3
C[C@@H]1CN([C@H](C)CO)C(=O)c2cc(NC(=O)Nc3ccccc3)ccc2O[C@@H](C)CCCCO[C@@H]1CN(C)S(=O)(=O)c1ccc(Cl)cc1,nt,38.5,-86.4*
SMILES,C diff HTS,Tcruzi prolif,Pf Dd2 inh
C[C@@H]1CN([C@H](C)CO)C(=O)c2cccc(NC(=O)c3nc4ccccc4s3)c2O[C@H]1CN(C)Cc1ccc(C(F)(F)F)cc1,nt,95.7,-77.2
C[C@@H](O)C#Cc1ccc2c(c1)O[C@H](CN(C)Cc1cccnc1)[C@@H](C)CN([C@@H](C)CO)S2(=O)=O,0.8,67.2,-5.6
C[C@@H]1CN([C@H](C)CO)C(=O)c2cccc(NC(=O)c3cnccn3)c2O[C@H]1CN(C)C(=O)Nc1ccc2c(c1)OCO2,nt,-9.1,-16.4
O=C(c1cccc(F)c1)N1CCCCN2[C@H](C1)[C@@H](c1ccc(-c3ccccc3)cc1)[C@@H]2CO,9.0,62.3,20.8
C[C@@H]1CCCCO[C@@H](CN(C)C(=O)Nc2ccc3c(c2)OCO3)[C@@H](C)CN([C@@H](C)CO)C(=O)c2cc(NC(=O)Nc3ccc(C(F)(F)F)cc3)ccc2O1,12.2,nt,-92.3*
O=S(=O)(c1ccccc1)N1CCCCN2[C@@H](CO)[C@@H](c3ccc(-c4ccccc4F)cc3)[C@@H]2C1,57.5,80.1,-32.6
C[C@@H]1CN([C@H](C)CO)S(=O)(=O)c2ccc(C#Cc3ccc(F)cc3)cc2O[C@H]1CN(C)C(=O)CN(C)C,8.6,94.7,-73.4
COc1ccc2c3c([nH]c2c1)[C@H](CO)N(S(=O)(=O)c1ccc(C)cc1)CC31CN(Cc2ccccc2)C1,-21.7,nt,-87.3*
CCS(=O)(=O)Nc1ccc2c(c1)C(=O)N(C)[C@H]1CC[C@H](CC(=O)Nc3ccccc3)O[C@H]1CO2,7.8,-5.5,4.9
C[C@@H]1CCCCO[C@H](CN(C)Cc2ccc(Cl)c(Cl)c2)[C@@H](C)CN([C@H](C)CO)C(=O)c2cc(NC(=O)CCCCCC(=O)Nc3ccccc3N)ccc2O1,1.1,nt,-89.8*
C[C@H](CO)N1C[C@H](C)[C@@H](CN(C)S(=O)(=O)c2ccc(F)cc2)OCc2ccccc2-c2c(n(C)c3ccccc23)C1=O,nt,-0.4,-23.3
COCc1cn([C@@H]2C[C@@H]3O[C@H](CO)CC[C@@H]3O[C@@H]2CCc2ccc(-c3ccc(OC)cc3)cc2)nn1,-28.7,nt,-94.0*
Cc1noc(C)c1NC(=O)N(C)C[C@@H]1OCCCC[C@H](C)Oc2ccc(NS(=O)(=O)c3ccc(Cl)cc3)cc2C(=O)N([C@H](C)CO)C[C@@H]1C,-2.9,-23.2,-54.0
C[C@@H]1CN([C@@H](C)CO)C(=O)c2cc(C#CC3CCCCC3)cnc2O[C@H]1CN(C)C(=O)NC1CCCC1,-10.6,78.3,-55.8
CCCN1CCC2(CC1)CN(Cc1ccccc1OC)[C@H](CO)c1c2c2ccc(OC)cc2n1C,8.9,nt,-92.1*
N#C[C@H]1N[C@@H](CO)[C@H]1c1ccc(C2=CCCC2)cc1,2.7,46.5,23.4
O=S(=O)(c1ccccc1)N1CCCCN2[C@H](C1)[C@@H](c1ccc(-c3ccccc3F)cc1)[C@@H]2CO,-0.8,16.9,19.1
COc1ccc2c3c([nH]c2c1)[C@H](CO)N(C(=O)Nc1cccc(F)c1)CC31CCN(S(=O)(=O)c2cccc(C)c2)CC1,-11.3,nt,-81.7*
COc1ccc2c3c([nH]c2c1)[C@@H](CO)N(Cc1ccccc1F)CC31CN(C(=O)C2CCOCC2)C1,nt,nt,32.1
CCCc1cn(CC[C@H]2CC[C@@H](NS(=O)(=O)c3ccc(-c4ccccc4)cc3)[C@H](CO)O2)nn1,-10.5,59.6,-93.7*
C[C@@H]1CCCCO[C@H](CN(C)C(=O)Nc2ccc(F)cc2)[C@H](C)CN([C@H](C)CO)C(=O)c2cc(NC(=O)C3CCCCC3)ccc2O1,2.5,55.6,-81.2*
